# Assay outcomes as filed in PubChem BioAssay.
# Compounds with a hit are over-represented: about 2% of the library has one in this group of screens.
# M4 antag: blocks acetylcholine activation of human M4 receptor | CHO-hM4 cells, ACh EC80, Fluo-8 calcium fluorescence | 360,000 compounds, 0.73% hits | P08173 | inhibition, % at 3 µM;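 active = inhibition above its plate's cutoff, the mean inhibition of sample wells plus 3 SD, cut at about 27% in these data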;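 note: 0% = acetylcholine EC80 with DMSO and 100% = DMSO without agonist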
# Target sequence (P08173 whole entry, looked up): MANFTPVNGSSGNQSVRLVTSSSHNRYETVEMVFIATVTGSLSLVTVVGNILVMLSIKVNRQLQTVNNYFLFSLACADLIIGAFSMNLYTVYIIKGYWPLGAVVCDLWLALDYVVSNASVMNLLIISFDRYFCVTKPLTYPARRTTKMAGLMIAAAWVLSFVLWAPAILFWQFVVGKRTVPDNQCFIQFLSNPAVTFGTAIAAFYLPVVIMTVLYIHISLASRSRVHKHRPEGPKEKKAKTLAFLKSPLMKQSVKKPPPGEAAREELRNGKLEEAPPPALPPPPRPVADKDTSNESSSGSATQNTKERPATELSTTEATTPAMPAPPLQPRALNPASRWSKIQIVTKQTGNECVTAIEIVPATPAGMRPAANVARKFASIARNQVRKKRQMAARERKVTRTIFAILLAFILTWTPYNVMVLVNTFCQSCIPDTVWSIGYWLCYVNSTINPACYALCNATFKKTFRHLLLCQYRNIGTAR
# CHRM4 agonist: CHRM4 agonism in calcium assay. P08173. CHO-K1 hM4/Gqi5, Fluo-8 calcium fluorescence; vehicle 0%, full acetylcholine response 100%. activation, % at 3 µM. 360,000 compounds, 0.14% hits. AID 624127;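 active = activation above the run mean over all test wells plus 3 SD, cut at about 32% in these data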;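 note: peak over basal fluorescence ratio per well then scaled between controls; 0% = DMSO wells and 100% = acetylcholine at EC100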
# M1 PAM parental: counter-screen for M1 PAMs: effect in parental CHO-K1 cells. ATP EC20, Fluo-8 calcium fluorescence; 0% at ATP EC20, 100% at ATP max. activation, % at 3 µM. 360,000 compounds, 0.02% hits. AID 602247;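 active = activation above the run cutoff, the mean activation of all test compounds plus 3 SD, cut at about 40% in these data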;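 note: peak over basal fluorescence ratio in a 140 s read after ATP addition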
# CHO-K1 Ca antag: nonselective inhibitor or artifact in parental CHO-K1 cells | ATP-induced calcium, Fluo-8 fluorescence | inhibition, % at 3 µM | 360,000 compounds, 0.6% hits;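 active = inhibition above a per-plate cutoff, the plate's mean sample inhibition plus 3 SD, cut at about 24% in these data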;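 note: 0% = DMSO plus EC80 ATP and 100% = DMSO alone without ATP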
# M4 PAM: potentiates acetylcholine response at human M4 receptor. P08173. AID 624126. activation, % at 3 µM. 360,000 compounds, 0.4% hits. CHO-K1 hM4/Gqi5, Fluo-8 calcium fluorescence, ACh EC20; 0% = ACh EC20, 100% = maximal ACh;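 active = activation above its plate's cutoff, the mean activation of sample wells plus 3 SD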
# M1 ag parental: nonselective activator or artifact in parental CHO-K1 cells; Fluo-8 calcium fluorescence; scaled to maximal ATP response, vehicle zero; AID 602248; 360,000 compounds, 0.48% hits; activation, % at 3 µM; in the data active = activation above about 15%;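 note: untransfected CHO-K1 host cells lacking M1 receptor as counterscreen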
# Active calls of the source: *.
SMILES,M4 antag,CHRM4 agonist,M1 PAM parental,CHO-K1 Ca antag,M4 PAM,M1 ag parental
CCCCN1C(=O)NC(=O)C2(Cc3c(nc4c(C)cccn4c3=O)N3CCc4ccccc4C32)C1=O (stereo not drawn),-9.2,2.1,7.5,3.4,-1.0,0.4
COc1ccc(-n2c(/C=C3/C(=O)Nc4ccccc43)nc3ccccc3c2=O)cc1,97.1*,3.4,11.6,2.7,4.1,1.1
C[n+]1c(-c2ccccc2)cc(CCCCc2cc(-c3ccccc3)[n+](C)c(-c3ccccc3)c2)cc1-c1ccccc1,46.5*,0.5,-0.9,-5.5,-21.1,-0.3
CN1/C(=C\C=C2C(=O)NC(=O)NC2=O)C(C)(C)c2ccccc21,9.9,17.4,-1.7,8.2,-16.9,24.9*
CC(C)N1CCC2(CC1)NC(CO)(CO)CO2,-2.1,0.3,15.8,-7.3,2.1,0.6
COc1cc2c(cc1OC)C13CCN4CC5=CCOC6CC(=O)N2C1C6C5C3C4 (stereo not drawn) (tested in a mixture with another compound),-8.2,0.4,2.4,-3.3,8.2,-0.5
C=CCn1c(O)c(C(C)=Nc2ccc(NC(C)=O)cc2)c(=O)[nH]c1=O,-6.3,0.4,22.1,-11.3,21.3*,0.1
O=[N+]([O-])c1cc(-n2cnnn2)c(O)c([N+](=O)[O-])c1,3.0,1.4,7.0,-19.0,30.1*,0.2
C=C1C(=O)O[C@@H]2C[C@@H](C)[C@@H]3C=CC(=O)[C@@]3(C)[C@@H](OC(=O)CC(=O)O[C@H]3[C@@H]4C(=C)C(=O)O[C@@H]4C[C@@H](C)[C@@H]4C=CC(=O)[C@]43C)[C@H]12,38.6*,1.0,-8.8,8.2,-2.5,0.4
CCN(CC)CCOC(=O)c1ccc(N=Cc2c(O)[nH]c(=O)[nH]c2=O)cc1,-0.9,0.6,-6.0,24.4*,-1.4,0.3
CN1C2CCC1CC(OC(c1ccccc1)c1ccccc1N)C2 (stereo not drawn),100.3*,0.1,11.5,-10.1,-18.7,0.8
Oc1cccc(/C=N/NP(=S)(c2ccccc2)c2ccccc2)c1,7.1,-0.7,-8.4,24.7*,-5.7,-0.2
COC(=O)C1=C(c2cccc(C#N)c2)C[C@@H]2CC[C@H]1N2C(=O)NCCOc1ccccc1Cl,6.1,3.8,1.8,-8.6,5.3,-0.1
C[C@]12CCC3[C@@H](CC[C@@H]4C[C@H](O)CC[C@]34C)[C@@H]1CCC2=O (stereo partly drawn),8.3,2.8,-8.3,-2.1,-0.3,0.2
C[N+](C)(C)CCc1ccc(O)cc1,-11.2,1.4,15.2,-2.1,1.8,0.5
COC(=O)C1=C(c2cccc(OCc3ccccc3)c2)C[C@@H]2CC[C@H]1N2C(=O)NCCc1ccc(F)cc1,39.8*,3.6,16.2,-17.0,-15.8,1.8
CCC(CO)(C(=O)OC1CC2CCC(C1)N2C)c1ccccc1 (stereo not drawn),99.6*,0.6,19.7,-8.8,-17.3,0.4
COc1cc(OC)c2c(c1)O[C@@H](c1ccc(OC)c(OC)c1)[C@H](O)C2,-7.5,1.5,5.3,5.5,6.0,0.6
C#C[C@]1(O)CC[C@H]2[C@@H]3[C@H](O)C[C@H]4C[C@@H](O)CC[C@]4(C)[C@H]3CC[C@@]21C,-20.9,1.9,8.2,-5.9,7.0,1.3
COc1cc(/C=C/c2nc3ccccc3c(=O)n2-c2ccc(O)cc2)ccc1O,28.7*,21.9,-0.3,8.3,-11.9,9.7
C=C1C(=O)OC2CC(C)C3C=CC(=O)C3(C)C(O)C12 (stereo not drawn),5.7,0.9,0.4,-6.6,5.2,0.0
CC(=NCCO)c1c(O)n(C2CCCCC2)c(=O)[nH]c1=O,-6.9,1.2,16.5,-12.8,5.9,0.3
c1ccc(C(OCCN2CCN(c3ncccn3)CC2)c2ccccc2)cc1,-4.1,2.6,5.4,1.9,-6.0,4.1
Clc1ccc(C(OCCN2CCCCC2)c2ccccc2)cc1 (stereo not drawn),38.4*,5.0,-7.6,0.1,-18.6,1.0
C=CCn1c(O)c(C(CC)=Nc2ccc(C(=O)O)cc2)c(=O)[nH]c1=O,-2.4,1.4,4.2,-7.8,-0.7,0.3
SMILES,M4 antag,CHRM4 agonist,M1 PAM parental,CHO-K1 Ca antag,M4 PAM,M1 ag parental
C=CCn1c(O)c(C(CC)=Nc2ccccc2NC(C)=O)c(=O)[nH]c1=O,11.8,0.5,7.4,0.6,27.9*,-0.1
COC1CC2C=C(C)C=CC=CC(=O)NC(c3ccccc3)CC=CCCC(O)CC(=O)C2=C1O (stereo not drawn),87.1*,20.8,18.0,23.4,-14.1,10.0
O=C1NC(=O)N(c2ccc(Cl)cc2)C(=O)/C1=C\c1ccc(Sc2nc3ccccc3[nH]2)o1,5.0,9.4,-15.6,29.5*,0.3,7.7
Cc1cccc(NC(=S)N2CC3CC(C2)c2cccc(=O)n2C3)c1C (stereo not drawn),-4.2,0.5,10.1,-5.3,-4.3,0.6
CCCC(=O)c1ccc(CP(=O)(OCC)OCC)o1,-6.5,0.8,14.2,-11.9,4.9,0.0
CC(C)(C)c1nc(NCc2ccc3c(c2)OCO3)c2nnn(Cc3ccccc3Cl)c2n1,-3.1,0.7,10.2,-3.8,28.5*,0.2
CCC(=O)c1c(O)n(C2CCCCCC2)c(=O)[nH]c1=O,19.9,0.0,-5.8,27.9*,-7.3,-0.2
O=C1NC(=O)C(=Cc2ccc(-c3ccc(F)cc3O)o2)C(=O)N1,-6.3,12.0,25.9,-11.3,26.2*,5.2
CCc1ccc(N2C(=O)NC(=O)/C(=C\c3cc(C)n(-c4cc(C(=O)O)cc(C(=O)O)c4)c3C)C2=O)cc1,-14.3,2.2,8.9,-9.4,18.4*,-0.3
Cc1cc(C)nc(NS(=O)(=O)c2ccc(N=Cc3c(O)n(C)c(=O)n(C)c3=O)cc2)n1,-14.0,1.5,18.3,-15.4,5.7,-0.1
CC12CCCCC1N(O)CN2O (stereo not drawn),-3.7,-0.1,14.9,-9.7,3.3,0.4
Cc1cc(C(=O)OCC(=O)Nc2cccc(F)c2)c(C)n1C1CC1,-3.9,5.5,13.5,-19.3,3.5,4.8
COc1cc(C(=O)OC2C[C@H]3CC[C@@H](C2)N3)ccc1O (stereo partly drawn),38.2*,0.5,14.0,-14.3,-15.6,-0.2
O=P(Nc1ccccc1)(Nc1ccccc1)Oc1cccc(Cl)c1,7.8,25.5,5.4,2.9,-12.5,41.5*
COC(=O)c1ccccc1N=Cc1c(O)[nH]c(=O)[nH]c1=O,-0.2,0.5,-2.2,-8.4,0.8,0.2
O=C(CF)NC(NC(=S)Nc1ccccc1O)C(Cl)(Cl)Cl (stereo not drawn),-12.0,1.4,6.7,4.9,20.1*,0.3
